Data on 18 molecules can be found in PubChem BioAssay (EPA / NIEHS).

Structures are written as SMILES. Several values for one entry are separate records, joined by “and”; a condition that tells them apart may be missing. Equal values may be shown once. Activity calls are given as the source filed them. The calls were made as follows: active = hit-call score of the fitted dose curve at least 0.9, where 1 is the maximum; inactive = score below 0.9.

What is called AC50 is the concentration giving half of the maximal activity seen.

Conditions in all cases: primary human HUVEC with PBMC; actives raise or lower the signal
Read-out in assay [1]: Monocyte Chemoattractant Protein-1 (MCP1), CCL2 (gene 6347)
Description: BSK_LPS_MCP1: BioMAP Diversity Plus: LPS Assay for Monocyte Chemoattractant Protein-1 (MCP1) Biomarker Activity (AID 2283081).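 As to AC50: co-culture stimulated with LPS; secreted MCP-1 protein quantified by ELISA in culture supernatant.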 The gist of the method:
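HUVEC plus PBMC co-culture (human primary cells, LPS system) exposed to test chemical for 24 h; MCP-1 measured by ELISA. Bidirectional curve fitting against DMSO baseline; parallel SRB total-protein staining flags overt cytotoxicity.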

Assay [2] in a line: BSK_LPS_PGE2: BioMAP Diversity Plus: LPS Assay for Prostaglandin E2 (PGE2) Biomarker Activity (AID 2283082).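 As to AC50: secreted prostaglandin E2 measured by ELISA in LPS-stimulated co-culture.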 The gist of the method: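 Primary human endothelial cells and blood mononuclear cells, co-cultured with LPS, receive test chemical; PGE2 ELISA follows at 24 h, with SRB-stained parallel cultures flagging cytotoxicity.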
Read-out in assay [3]: Macrophage colony-stimulating factor (MCSF), CSF1 (gene 1435)
Description: BSK_LPS_MCSF: BioMAP Diversity Plus: LPS Assay for Macrophage colony-stimulating factor (MCSF) Biomarker Activity (AID 2283083). The gist of the method:
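Human umbilical vein endothelial cells co-cultured with peripheral blood mononuclear cells were exposed to compound for 24 h. M-CSF levels were measured by ELISA, and bidirectional curve fitting used DMSO as the negative control and baseline.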

Read-out in assay [4]: Tissue Factor, F3 (gene 2152)
The assay can be described thus: BSK_LPS_TissueFactor: BioMAP Diversity Plus: LPS Assay for Tissue Factor Biomarker Activity (AID 2283084). The gist of the method: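 Human umbilical vein endothelial cells co-cultured with peripheral blood mononuclear cells were dosed and stimulated with LPS. Cell-surface CD142 was quantified by ELISA at 24 h. Activity was fitted bidirectionally against DMSO baseline.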

Read-out in assay [5]: Vascular cell adhesion molecule 1 (VCAM1), VCAM1 (gene 7412)
Description: BSK_LPS_VCAM1: BioMAP Diversity Plus: LPS Assay for Vascular cell adhesion molecule 1 (VCAM1) Biomarker Activity (AID 2283086). The gist of the method:
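Measured by ELISA: VCAM-1 in LPS-activated HUVEC/PBMC co-cultures 24 h after treatment. Values reflect bidirectional fitting with DMSO as baseline.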

Read-out in the next assay: CD38, CD38 (gene 952)
The assay can be described thus: BSK_SAg_CD38: BioMAP Diversity Plus: SAg Assay for CD38 Biomarker Activity (AID 2283087). The gist of the method:
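Measures CD38 on a human endothelial/PBMC co-culture driven by SEB and TSST-1, 24 h after compound exposure, using ELISA with fluorescence detection; DMSO defines baseline for bidirectional curve fitting.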

Read-out in a further assay: CD40, CD40 (gene 958)
Description: BSK_SAg_CD40: BioMAP Diversity Plus: SAg Assay for CD40 Biomarker Activity (AID 2283088). The gist of the method:
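Human umbilical vein endothelial cells co-cultured with PBMC; CD40 levels measured by ELISA with fluorescence read-out 24 h after chemical dosing. Gain or loss of signal fitted bidirectionally against DMSO baseline.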

Read-out in assay [6]: Monocyte Chemoattractant Protein-1 (MCP1), CCL2 (gene 6347)
Description: BSK_SAg_MCP1: BioMAP Diversity Plus: SAg Assay for Monocyte Chemoattractant Protein-1 (MCP1) Biomarker Activity (AID 2283090). The gist of the method: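 Values derive from bidirectional fitting of ELISA-measured MCP1 against DMSO controls. Readings were taken 24 h after dosing human vascular endothelial cells co-cultured with peripheral blood mononuclear cells under superantigen stimulation.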

Read-out in the next assay: CD69, CD69 (gene 969)
The assay can be described thus: BSK_SAg_CD69: BioMAP Diversity Plus: SAg Assay for CD69 Biomarker Activity (AID 2283089).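 As to AC50: cell surface CD69 protein quantified by ELISA with fluorescence detection.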 The gist of the method: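 Values derive from bidirectional fitting relative to DMSO vehicle. Cells: umbilical vein endothelium plus peripheral blood mononuclear cells, treated 24 h before fluorescent ELISA for CD69.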

Regarding `CCN(CC)c1ccc(C=O)cc1`, the outcome in [1] is “inactive”; in assay [2], “inactive”; in assay [3], “inactive”; in [4] it was “inactive”; in assay [5] it was “inactive”; with CD38, CD38 (gene 952), “inactive”. The outcome with CD40, CD40 (gene 958) is “inactive”; in assay [6], “inactive”.

As to `O=C(O)C(F)(F)C(F)(F)C(F)(F)C(=O)O`, the outcome in assay [1] is “inactive”; in assay [2], “inactive”; in assay [3] it was “inactive”; in assay [4], “inactive”; in assay [5], “inactive”; in the assay with CD38, CD38 (gene 952), “inactive”. Moreover, the outcome was “inactive” with CD40, CD40 (gene 958); “inactive” with CD69, CD69 (gene 969); “inactive” in assay [6].

Regarding `C=CC(=O)OCC(F)(F)C(F)(F)C(F)(F)COC(=O)C=C`, the half-maximal activity concentration (AC50) in [1] was 18.8 µM (active) and 16.1 µM (active); in assay [2], 8.09 µM (active) and 8.04 µM (active); in assay [3], 14.9 µM (active) and 8.27 µM (active); in assay [4], 21.9 µM (active) and 20.2 µM (active); in [5], 15.1 µM (active) and 8.51 µM (active); in the assay with CD38, CD38 (gene 952), 14.2 µM (active). The concentration at half-maximal activity (AC50) was 16.3 µM (active) and 12.2 µM (active) in the assay with CD40, CD40 (gene 958); 22.5 µM (active) and 14 µM (active) in assay [6].

`OC(O)C(F)(F)C(F)(F)F`: the outcome in [1] was “inactive”; in assay [2], “inactive”; in assay [3], “inactive”; in assay [4] it was “inactive”; in assay [5], “inactive”; in the assay with CD38, CD38 (gene 952), “inactive”. For the same molecule, the outcome in the assay with CD40, CD40 (gene 958) is “inactive”; with CD69, CD69 (gene 969) it was “inactive”; in [6], “inactive”.

On to `FC(F)(F)C(F)(F)C(F)(F)C(F)(F)C(F)(F)C(F)(F)C(F)(F)CCI`, for which the outcome was “inactive” in assay [1]; “inactive” in assay [2]; “inactive” in assay [3]; “inactive” in assay [4]; “inactive” in [5]; “inactive” with CD38, CD38 (gene 952). Besides, the outcome in the assay with CD40, CD40 (gene 958) was “inactive”; in assay [6] it was “inactive”.

As to `NC(=O)C(F)(F)C(F)(F)C(F)(F)C(F)(F)C(F)(F)C(F)(F)C(F)(F)F`, the outcome in assay [1] is “inactive”; in assay [2] it was “inactive”; in assay [3], “inactive”; in assay [4], “inactive”; in assay [5] it was “inactive”; with CD38, CD38 (gene 952) it was “inactive”. The outcome with CD40, CD40 (gene 958) was “inactive”; with CD69, CD69 (gene 969), “inactive”; in [6], “inactive”.

Regarding `O=C=Nc1cccc2c(N=C=O)cccc12`, the outcome in [1] was “inactive”; in [2], “inactive”; in assay [3], “inactive”; in [4], “inactive”; in assay [5] it was “inactive”; in the assay with CD38, CD38 (gene 952), “inactive”. In addition, the outcome with CD40, CD40 (gene 958) was “inactive”; in assay [6], “inactive”.

Regarding `CCN(CC)c1ccc(C=O)c(O)c1`, the outcome in [1] is “inactive”; in [2] it was “inactive”; in assay [3], “inactive”; in [4] it was “inactive”; in assay [5], “inactive”; in the assay with CD38, CD38 (gene 952) it was “inactive”. Also, the outcome with CD40, CD40 (gene 958) is “inactive”; in assay [6], “inactive”.

Turning to `O=C(O)C(F)(F)C(F)(F)C(F)(F)OC(F)(F)F`, the outcome in assay [1] is “inactive”; in assay [2], “inactive”; in assay [3] it was “inactive”; in assay [4], “inactive”; in assay [5], “inactive”; with CD38, CD38 (gene 952), “inactive”. Also, the outcome with CD40, CD40 (gene 958) was “inactive”; in assay [6], “inactive”.

As to `O=C(Cl)C(F)(F)C(F)(F)C(F)(F)C(F)(F)C(F)(F)C(F)(F)F`, the outcome in assay [1] is “inactive”; in assay [2] it was “inactive”; in assay [3], “inactive”; in assay [4] it was “inactive”; in assay [5], “inactive”; with CD38, CD38 (gene 952) it was “inactive”. The outcome is “inactive” with CD40, CD40 (gene 958) and “inactive” in [6].

In the case of `Cc1cc(O)c(C(C)(C)C)cc1C(C)(C)C`, the half-maximal activity concentration (AC50) is 9.04 µM (active) in assay [1]; 5.29 µM (active) in assay [3]; 5.3 µM (active) in assay [4]; 5.9 µM (active) in assay [5]; 10.1 µM (active) with CD38, CD38 (gene 952); 5.09 µM (active) with CD40, CD40 (gene 958). Besides, the AC50 is 5.18 µM (active) with CD69, CD69 (gene 969) and 7.3 µM (active) in assay [6]. For the same molecule, the outcome in assay [2] was inactive.

Consider `O=C(F)C1(F)C(F)(F)C(F)(F)C(F)(F)C(F)(F)C1(F)F`, for which the outcome in assay [1] was “inactive”; in assay [2], “inactive”; in assay [3], “inactive”; in assay [4] it was “inactive”; in [5] it was “inactive”; with CD38, CD38 (gene 952) it was “inactive”. The outcome with CD40, CD40 (gene 958) is “inactive”; with CD69, CD69 (gene 969), “inactive”; in assay [6], “inactive”.

With `CCN(CC)c1ccc(N=Nc2ccccc2)cc1`, the AC50 in [1] is 31.9 µM (active); in [3], 20 µM (active); with CD38, CD38 (gene 952), 27.5 µM (active); with CD40, CD40 (gene 958) it was 14.2 µM (active); with CD69, CD69 (gene 969), 14.3 µM (active); in assay [6], 30.2 µM (active). Further, the outcome in [2], in assay [4] and in assay [5] was inactive.

In the case of `C[Si](Cl)(Cl)CCC(F)(F)C(F)(F)C(F)(F)C(F)(F)C(F)(F)C(F)(F)F`, the outcome in assay [1] is “inactive”; in assay [2], “inactive”; in assay [3], “inactive”; in assay [4] it was “inactive”; in [5] it was “inactive”; in the assay with CD38, CD38 (gene 952), “inactive”. The outcome in the assay with CD40, CD40 (gene 958) was “inactive”; with CD69, CD69 (gene 969), “inactive”; in [6], “inactive”.

Consider `OCC(O)CC(F)(F)C(F)(F)C(F)(F)C(F)(F)F` (configuration not stated), for which the outcome is “inactive” in assay [1]; “inactive” in assay [2]; “inactive” in assay [3]; “inactive” in assay [4]; “inactive” in assay [5]; “inactive” with CD38, CD38 (gene 952). In addition, the outcome with CD40, CD40 (gene 958) was “inactive”; in assay [6], “inactive”.

For `O=C(c1ccccc1)c1ccc(O)cc1O`, the outcome in assay [1] was “inactive”; in assay [3], “inactive”; in [4], “inactive”; in [5], “inactive”; in the assay with CD40, CD40 (gene 958), “inactive”; with CD69, CD69 (gene 969), “inactive”. In addition, the result in assay [6] was inactive. Also, the AC50 is 726 nM (active) in assay [2] and 20 µM (active) with CD38, CD38 (gene 952).

`CCN=C1C=CC(=C(c2ccc(N(CC)CC)cc2)c2ccc(N(CC)CC)cc2)c2ccccc21`: the AC50 in [1] was 261 nM (active) and 1.13 µM (active); in assay [2], 3.95 µM (active) and 2.66 µM (active); in assay [3] it was 1.72 µM (active) and 1.53 µM (active); in [4], 1.6 µM (active) and 1.55 µM (active); in assay [5] it was 1.42 µM (active) and 1.55 µM (active); with CD38, CD38 (gene 952), 713 nM (active) and 470 nM (active). Moreover, the concentration at half-maximal activity (AC50) with CD40, CD40 (gene 958) was 1.69 µM (active) and 1.51 µM (active); in assay [6] it was 762 nM (active) and 1.25 µM (active).

As for `NCC(F)(F)C(F)(F)C(F)(F)C(F)(F)C(F)(F)C(F)(F)C(F)(F)C(F)(F)F`, the outcome in assay [1] is “inactive”; in [2], “inactive”; in assay [3] it was “inactive”; in assay [4], “inactive”; in assay [5] it was “inactive”; with CD38, CD38 (gene 952), “inactive”. Further, the outcome is “inactive” in the assay with CD40, CD40 (gene 958) and “inactive” in [6].
